The list is not random: actives were taken first. Their share in the collection is about 2.9%.
Cardio protect: myocardial damage modulation in H9c2 cells; H9c2 cardiomyocytes, H2O2 injury protection, ATPLite, 2 h; protection from H2O2 cell death, % at 20 µM; 360,000 tested, 0.63% active; AID 588492;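 active = compounds giving at least 50% protection of heart cells from peroxide-induced death in the single-dose screen, raw or plate-pattern-corrected value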;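 also: 0% = DMSO wells with peroxide and 100% = DMSO wells without peroxide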
APOBEC3A inh: inhibitors of human APOBEC3A DNA deaminase; recombinant A3A, FAM/TAMRA ssDNA deamination fluorescence; 330,000 tested, 0.41% active; inhibition, % at 20 µM;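 active = at least 40% inhibition at 20 µM here, with at most 30% in a related deaminase screen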;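 also: plate controls were A3A with DMSO for no effect and wells lacking A3A enzyme for full effect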
Target sequence (P31941 whole entry, looked up): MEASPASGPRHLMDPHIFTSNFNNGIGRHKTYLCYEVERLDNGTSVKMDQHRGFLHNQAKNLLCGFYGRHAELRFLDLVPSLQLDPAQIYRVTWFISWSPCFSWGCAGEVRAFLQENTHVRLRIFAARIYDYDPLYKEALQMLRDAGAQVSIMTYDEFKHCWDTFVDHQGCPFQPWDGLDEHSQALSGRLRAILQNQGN
TAG inh: reduces triacylglycerol accumulation in H9c2 cells; AID 651582; Nile Red lipid (TAG) fluorescence; cells loaded with 200 µM oleic acid; inhibition, % at 12.5 µM; 230,000 tested, 0.66% active;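 active = pattern-corrected inhibition of lipid staining of at least 50% with the nuclear-stain viability signal not falling by more than 50%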;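 also: 0% = DMSO wells and 100% = triacsin C control wells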
NadD inh: blocks S. aureus nicotinate mononucleotide adenylyltransferase; purified NadD enzyme, colorimetric absorbance read-out; inhibition, % at 20 µM; 360,000 tested, 0.78% active; in the data active = inhibition above about 26%
APOBEC3G inh: APOBEC3G (human) deaminase inhibition; Q9HC16; recombinant A3G, ssDNA deamination FAM/TAMRA fluorescence; inhibition, % at 20 µM; 330,000 tested, 0.28% active;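 active = inhibition of at least 40% at 20 µM, with no more than 30% in the related APOBEC3A deaminase screen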;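 also: plate controls were DMSO wells with A3G for no effect and wells lacking A3G enzyme for full effect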
PfG6PD inh: PfG6PD (Plasmodium falciparum) enzyme inhibition | inhibition, % at 20 µM | 350,000 tested, 0.78% active | AID 504690 | PfGluPho enzyme, NADPH resazurin-diaphorase fluorescence;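 active = inhibition reaching at least a set limit at 20 µM in the primary screen, cut at about 59% in these data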;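 also: 0% = DMSO wells with substrate and 100% = DMSO wells lacking glucose-6-phosphate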
APOBEC3G confirm: confirmation of human APOBEC3G DNA deaminase inhibitors; shares compounds with APOBEC3G inh; recombinant A3G ssDNA deaminase, UDG/FAM-TAMRA fluorescence; 890 tested, 72% active; inhibition, % at 20 µM;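 active = inhibition reaching a set limit in any replicate at 20 µM, the limit being 80% of the first screen's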
UDG ctr A3G: counter-screen for APOBEC3G inhibitors: E. coli UDG. shares compounds with APOBEC3G inh. UDG counterscreen, FAM/TAMRA oligo fluorescence. inhibition, % at 20 µM. 710 tested, under 10 active. AID 504715;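 active = compounds giving 40% or more inhibition at 20 µM in any one of the three replicates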;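 also: plate controls were DMSO wells with UDG and oligo for no effect and DMSO wells lacking both for full effect; inhibitors lower the FAM signal released by uracil excision and alkaline cleavage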
Target sequence (P12295 whole entry, looked up): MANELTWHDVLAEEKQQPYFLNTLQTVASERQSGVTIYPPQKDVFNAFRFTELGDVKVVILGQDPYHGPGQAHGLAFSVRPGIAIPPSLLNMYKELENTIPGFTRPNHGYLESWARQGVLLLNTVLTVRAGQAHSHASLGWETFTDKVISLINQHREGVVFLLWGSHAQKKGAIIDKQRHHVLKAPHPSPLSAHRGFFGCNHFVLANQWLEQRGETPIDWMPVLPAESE
PfG6PD confirm: confirmation of Plasmodium falciparum G6PD inhibitors; shares compounds with PfG6PD inh; recombinant PfGluPho, NADPH-diaphorase-resazurin fluorescence; inhibition, % at 20 µM; 2,400 tested, 34% active;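 active = inhibition of at least 50% at 20 µM in any single replicate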;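 also: 0% = DMSO with substrate and 100% = DMSO lacking glucose-6-phosphate substrate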
Diaphorase 10uM: counter-screen for P. falciparum G6PD inhibitors: diaphorase inhibitors, oxidizers; shares compounds with PfG6PD inh; diaphorase-coupled resazurin reduction, fluorescence, NADPH 10 uM; inhibition, % at 20 µM; 820 tested, 39% active;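 active = average inhibition reaching 50% or more with the compound at 20 µM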;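 also: resorufin red fluorescence formed as diaphorase reduces resazurin using NADPH; 0% = DMSO with enzyme and 100% = DMSO without enzyme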
Diaph ctr 30uM: diaphorase inhibition or oxidation at 30 uM NADPH | Diaphorase/resazurin coupled assay, resorufin fluorescence | shares compounds with PfG6PD inh | 820 tested, 29% active | inhibition, % at 20 µM | AID 504863;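 active = inhibition averaging 50% or more, tested at 20 µM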;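 also: 0% = DMSO with enzyme and 100% = DMSO wells lacking diaphorase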
* hit, by the source's call; nt = no result given.

SMILES	Cardio protect	APOBEC3A inh	TAG inh	NadD inh	APOBEC3G inh	PfG6PD inh	APOBEC3G confirm	UDG ctr A3G	PfG6PD confirm	others
CC(NC(=O)C[n+]1cccc(Br)c1)c1ccccc1 (stereo unspecified)	12	0	nt	-6	-7	15	nt	nt	nt
CCCOC(=O)c1c(NC(=O)C2CCCO2)sc(C(=O)OC)c1C (stereo unspecified)	-11	-2	nt	-6	41*	59*	48*	-1	21
COc1cc(SSc2cc(OC)cc([N+](=O)[O-])c2N)c(N)c([N+](=O)[O-])c1	-16	-2	nt	26	42*	112*	79*	10	100*	Diaphorase 10uM=-27;Diaph ctr 30uM=-20
N#CC1=C2SCN(c3ccccc3)CN2C(=O)CC1c1c(Cl)cccc1Cl (stereo unspecified)	11	-8	-2	17	59*	85*	65*	1	30
CC1(C)Cc2c(c(N3CCOCC3)nc3sc(C(=O)N4CCCCC4)c(N)c23)CO1	12	0	7	-2	47*	68*	28*	4	15
COC(=O)c1c(-c2ccc(C(C)(C)C)cc2)csc1NC(=O)C1C2CCC(O2)C1C(=O)O (stereo unspecified)	0	0	5	11	58*	70*	24*	-4	31
COc1ccc(-c2csc(NNC3=NCCCCC3)n2)cc1	nt	-1	nt	nt	-4	47	nt	nt	nt
COCCCn1cnc2c(c1=O)c1nc3ccccc3nc1n2-c1ccccc1	5	3	-2	-1	-1	-14	nt	nt	nt
Cc1ccccc1N1CC(=O)N(c2ccccc2C)CC1=O	11	4	8	7	0	-15	nt	nt	nt
S=C(c1ccc(Br)cc1)N1CCN(Cc2ccccc2)CC1	-10	0	nt	-4	40*	60*	29	nt	47
Cc1ccc2nc(-c3ccc(SCC(=O)N4CCc5ccccc54)nc3)[nH]c2c1	-5	-6	nt	13	-11	59	nt	nt	12
Cc1ccc(S(=O)(=O)NNc2ccccc2)cc1	2	4	nt	5	68*	65*	66*	nt	47*	Diaphorase 10uM=42;Diaph ctr 30uM=19
Cc1ccc(C)c(N2CCN(C(=O)Nc3ccc4c(c3)N(C)C(=O)CS4)CC2)c1	-6	1	2	7	5	16	nt	nt	nt
CC1(c2ccc(Cl)cc2)NC(=O)N(CC(=O)N2CCc3ccccc32)C1=O (stereo unspecified)	-4	-5	2	-1	-9	14	nt	nt	nt
Cc1cc2nc(C(C)(C)C)c(Cc3cccc(F)c3)n2c(C)c1Br	-8	nt	nt	8	nt	nt	nt	nt	nt
Cc1ccc(OCC(O)CN2CCC(Cc3ccccc3)CC2)c(C)c1 (stereo unspecified)	-8	-6	nt	2	-3	5	nt	nt	nt
CSc1ncc(CO)n1Cc1ccccc1	-4	2	5	-6	2	14	nt	nt	nt
Nc1nc2cc(S(=O)(=O)N3CCOCC3)ccc2o1	-6	2	-11	3	46*	69*	43*	-5	25
Cc1cc(C)c2c(=O)n(CC(=O)N3CCC(N4CCCCC4)CC3)sc2n1	17	-7	11	-15	49*	80*	82*	0	63*	Diaphorase 10uM=-2;Diaph ctr 30uM=2
CCOC(=O)c1cccc(S(=O)(=O)N(CCO)Cc2cc3cc(OC)ccc3[nH]c2=O)c1	9	-1	nt	-5	-5	17	nt	nt	nt
CCOC(=O)c1cc(-c2ccccc2)sc1NC(=O)c1ccc(OC)c(OC)c1	-4	1	nt	-1	57*	78*	47*	-2	47

Source: PubChem (Sanford-Burnham Center for Chemical Genomics)
